Test results published in paper PMC5540273 (PLoS ONE, 2017).

test system: LIMK1; conditions: concentration: 1 μM, replicates: in singlicate; n = 1
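Note: KINOMEscan kinase panel screen.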

Compound	%Inh [%]
COc1ccc(Nc2nccc(N3CCC(NC(=O)Nc4cccc(OC)c4)C3)n2)cc1 (stereo not shown) [GSK1379742]	4
Cc1ccc(C)c(NC(=O)NC2CCN(c3ccnc(Nc4ccc(F)cc4)n3)C2)c1 (stereo not shown) [GSK1379720]	9
c1ccc(-c2n[nH]cc2Nc2ccnc3ccccc23)nc1 [GW694077]	0
COc1cc(Nc2nccc(N3CCC(NC(=O)Nc4cccc(C(C)=O)c4)C3)n2)cc(OC)c1OC (stereo not shown) [GSK1379753]	51
O=C(Nc1cccc(-c2nn3ncccc3c2-c2ccnc(Nc3ccccc3)n2)c1)c1c(F)cccc1F [GSK198271]	75
c1ccc(-c2cnc3nccnn23)cc1 [AH20685]	19
Cl.c1ccc(-c2ccc3c(Nc4ccc5[nH]ncc5c4)ccnc3c2)nc1 [GW440137]	9
Fc1ccc(-c2ncn(C3CCNCC3)c2-c2ccnc(Oc3ccc(-c4ccccc4)cc3)n2)cc1 [SB-245391]	0
Clc1ccc(-c2nn3ncccc3c2-c2ccnc(Nc3ccc4c(c3)OCCO4)n2)cc1 [GW829116]	0
Cc1ccc(F)c(C(=O)Nc2cccc(-c3nn4ccccc4c3-c3ccnc(Nc4cccc(F)c4)n3)c2)c1F [GSK361061]	33
CNC(=O)c1ccccc1Nc1nc(Nc2ccc(N3CCOCC3)cc2)ncc1Cl.Cl [GSK1576028]	46
Cc1cccc(Nc2nc(N[C@H]3CCNC3)ncc2C(N)=O)c1.Cl [GSK2197149]	0
CCn1c(-c2nonc2N)nc2c(C#CC(C)(C)O)nc(OC[C@H](N)c3ccccc3)cc21 [GSK943949]	11
COc1cc(Nc2ncc3c(C)nc(-c4cc5ccccc5[nH]4)n3n2)cc(OC)c1OC [GW869516]	0
Cl.NC(=O)c1cccc(Nc2nccc(Nc3ccc(Oc4c(Cl)cccc4Cl)c(Cl)c3)n2)c1 [GW659009]	12
Cl.c1ccc(-c2ccc3c(Nc4ccc5[nH]ccc5c4)ccnc3c2)nc1 [GW440138]	0
CN1CCN(CCCNc2nccc(-c3c(-c4ccc(F)cc4)nn4cc(C(F)(F)F)ccc34)n2)CC1 [GW621581]	0
O=C(Nc1n[nH]c2cc(-c3ccoc3)ccc12)C1CC1 [SB-738481]	14
COc1cccc(C2=C(Nc3ccc(Cl)c(C(=O)O)c3)C(=O)NC2=O)c1 [SB-390769]	13

Compound	%Inh [%]
COc1cccc(-c2ccc3c(NC(=O)C4CC4)n[nH]c3n2)c1 [SB-710903]	14
COc1cccc(NC(=O)NC2CCN(c3ccnc(Nc4cc(OC)c(OC)c(OC)c4)n3)C2)c1 (stereo not shown) [GSK1379763]	21
CN(C)S(=O)(=O)c1cc(-c2ccc3nccc(-c4cccc(S(N)(=O)=O)c4)c3c2)cnc1N [GSK1669921]	86
Cn1cc(-c2ccc3c(c2)CCN3C(=O)Cc2cccc(F)c2)c2c(N)ncnc21 [GSK2603358]	0
COc1ccc(CNC(=O)NC2CCN(c3ccnc(Nc4ccc(F)cc4)n3)CC2)cc1 [GSK1379788]	0
O=C(Nc1cccc(-c2nn3ccccc3c2-c2ccnc(Nc3cccc(F)c3)n2)c1)c1c(F)ccc(F)c1Cl [GSK357952]	43
Cl.Cl.NCC(NCc1ccc(-c2ccnc3[nH]ccc23)s1)c1ccccc1 (stereo not shown) [GSK1321565]	0
CCc1ccc(-c2ccc3c(c2)-c2c(cnn2C)S(=O)(=O)N3C)cc1	0
O=C(O)C(F)(F)F.O=C(O)C(F)(F)F.O=c1[nH]ccc2nc(N[C@@H]3CCCNC3)nc(Nc3ccc(S(=O)(=O)N4CCOCC4)cc3)c12 [GSK2177277]	0
Cc1occc1-c1ncc(OC[C@@H](N)Cc2c[nH]c3ccccc23)cc1-c1ccc2[nH]nc(C)c2c1.O=C(O)C(F)(F)F [GSK682037]	0
COCCOCCOc1cc2ncc3c4ccc(C#N)cc4[nH]c3c2cc1OC	16
CN(C)Cc1ccc(-c2ccc3c(Nc4ccc(Oc5ccccn5)cc4)ccnc3c2)o1 [GW567148]	0
Cc1ccc(C(=O)N2CC[C@@H](O)C2)cc1-n1c(C)cc(OCc2ccc(F)cc2F)c(Br)c1=O	0
Cn1cc(-c2[nH]c3cc(NC(=O)[C@H](N)C4CCCCC4)cc4c3c2C=NNC4=O)cn1	90.6
COc1cc(Nc2nccc(-c3c(-c4cccc(NC(=O)c5c(F)cccc5F)c4)nn4ncccc34)n2)cc(OC)c1OC [GSK327238]	42
CC(=O)Nc1nc2cnc(Nc3cc(NC(=O)c4cccc(C5(C#N)CC5)c4Cl)ccc3C)nc2s1	0
Cc1ccc(C(=O)Nc2ccc(Nc3ccnc4cc(-c5nccs5)ccc34)cc2O)cc1.Cl [GW494702]	26
Nc1ncc(-c2cccnc2)c2scc(-c3ccc4c(c3)CCN4C(=O)Cc3ccccc3)c12 [GSK683281]	22
